Laboratory results: the supplement of paper PMC12282887
± gives the standard deviation of the averaged measurements.

Test system: E. coli BW25113 marRABp lux reporter
Test: promoter activity interaction Z-score (Lux/OD deviation from empty-vector control); higher = stronger promoter induction by the compound
Method: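 E. coli BW25113 (wild type or ΔmarA/ΔsoxS/Δrob) carrying pTU175 luxCDABE promoter reporters was grown in LB in 384-well plates at 37°C with each of 94 compounds at 4 two-fold concentrations, in biological duplicates. Luminescence and OD600 were read every 30 min for 12 h and integrated as AUC over 8 h (0-8 h WT, 1-9 h mutants). Lux AUC was divided by OD AUC; the interaction score is the residual of a Huber robust fit of each promoter against the empty-vector control, then Z-transformed per promoter.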

## CO[C@@H]1[C@@H](OC(N)=O)[C@@H](O)[C@H](Oc2ccc3c(O)c(NC(=O)c4ccc(O)c(CC=C(C)C)c4)c(=O)oc3c2C)OC1(C)C [Novobiocin]
2.4 µg/ml, genetic background: wild type
  promoter activity interaction Z-score: -0.221 ± 0.081
2.4 µg/ml, genetic background: ΔmarA
  promoter activity interaction Z-score: -0.11 ± 0.13
2.4 µg/ml, genetic background: Δrob
  promoter activity interaction Z-score: 0.0782 ± 0.013
2.4 µg/ml, genetic background: ΔsoxS
  promoter activity interaction Z-score: -0.0478 ± 0.0032
4.8 µg/ml, genetic background: wild type
  promoter activity interaction Z-score: 0.022 ± 0.23
4.8 µg/ml, genetic background: ΔmarA
  promoter activity interaction Z-score: 0.415 ± 0.36
4.8 µg/ml, genetic background: Δrob
  promoter activity interaction Z-score: -0.164 ± 0.31
4.8 µg/ml, genetic background: ΔsoxS
  promoter activity interaction Z-score: -0.107 ± 0.12
9.5 µg/ml, genetic background: wild type
  promoter activity interaction Z-score: -0.297 ± 0.13
9.5 µg/ml, genetic background: ΔmarA
  promoter activity interaction Z-score: 0.318 ± 0.33
9.5 µg/ml, genetic background: Δrob
  promoter activity interaction Z-score: -0.282 ± 0.11
9.5 µg/ml, genetic background: ΔsoxS
  promoter activity interaction Z-score: -0.114 ± 0.18
19 µg/ml, genetic background: wild type
  promoter activity interaction Z-score: 1.2 ± 0.98
19 µg/ml, genetic background: ΔmarA
  promoter activity interaction Z-score: 5.2 ± 2.7
19 µg/ml, genetic background: Δrob
  promoter activity interaction Z-score: 0.0504 ± 0.67
19 µg/ml, genetic background: ΔsoxS
  promoter activity interaction Z-score: 1.48 ± 0.89

## COc1ccc2[nH]c([S+]([O-])Cc3ncc(C)c(OC)c3C)nc2c1 (stereo not drawn) [Omeprazole]
21.6 µg/ml, genetic background: wild type
  promoter activity interaction Z-score: -0.572 ± 0.095
21.6 µg/ml, genetic background: ΔmarA
  promoter activity interaction Z-score: -0.27 ± 0.18
21.6 µg/ml, genetic background: Δrob
  promoter activity interaction Z-score: -0.128 ± 0.18
21.6 µg/ml, genetic background: ΔsoxS
  promoter activity interaction Z-score: -0.226 ± 0.23
43.2 µg/ml, genetic background: wild type
  promoter activity interaction Z-score: -0.301 ± 0.098
43.2 µg/ml, genetic background: ΔmarA
  promoter activity interaction Z-score: -0.0417 ± 0.55
43.2 µg/ml, genetic background: Δrob
  promoter activity interaction Z-score: -0.0764 ± 0.16
43.2 µg/ml, genetic background: ΔsoxS
  promoter activity interaction Z-score: -0.0512 ± 0.083
86.4 µg/ml, genetic background: wild type
  promoter activity interaction Z-score: -0.582 ± 0.15
86.4 µg/ml, genetic background: ΔmarA
  promoter activity interaction Z-score: -0.305 ± 0.32
86.4 µg/ml, genetic background: Δrob
  promoter activity interaction Z-score: -0.229 ± 0.12
86.4 µg/ml, genetic background: ΔsoxS
  promoter activity interaction Z-score: -0.22 ± 0.21
172.7 µg/ml, genetic background: wild type
  promoter activity interaction Z-score: -0.5175 ± 0.0031
172.7 µg/ml, genetic background: ΔmarA
  promoter activity interaction Z-score: -0.6 ± 0.24
172.7 µg/ml, genetic background: Δrob
  promoter activity interaction Z-score: -0.408 ± 0.15
172.7 µg/ml, genetic background: ΔsoxS
  promoter activity interaction Z-score: -0.421 ± 0.089

## O=c1[nH]c(=O)c2[nH]c(O)nc2[nH]1 [Sodium urate]
28.4 µg/ml, genetic background: wild type
  promoter activity interaction Z-score: -0.098 ± 0.014
28.4 µg/ml, genetic background: ΔmarA
  promoter activity interaction Z-score: -0.367 ± 0.46
28.4 µg/ml, genetic background: Δrob
  promoter activity interaction Z-score: -0.0815 ± 0.3
28.4 µg/ml, genetic background: ΔsoxS
  promoter activity interaction Z-score: -0.136 ± 0.38
56.8 µg/ml, genetic background: wild type
  promoter activity interaction Z-score: -0.215 ± 0.019
56.8 µg/ml, genetic background: ΔmarA
  promoter activity interaction Z-score: -0.183 ± 0.45
56.8 µg/ml, genetic background: Δrob
  promoter activity interaction Z-score: -0.209 ± 0.11
56.8 µg/ml, genetic background: ΔsoxS
  promoter activity interaction Z-score: -0.198 ± 0.26
113.7 µg/ml, genetic background: wild type
  promoter activity interaction Z-score: 0.0146 ± 0.11
113.7 µg/ml, genetic background: ΔmarA
  promoter activity interaction Z-score: -0.285 ± 0.48
113.7 µg/ml, genetic background: Δrob
  promoter activity interaction Z-score: -0.227 ± 0.062
113.7 µg/ml, genetic background: ΔsoxS
  promoter activity interaction Z-score: -0.19 ± 0.33
227.3 µg/ml, genetic background: wild type
  promoter activity interaction Z-score: -0.107 ± 0.15
227.3 µg/ml, genetic background: ΔmarA
  promoter activity interaction Z-score: 0.16 ± 0.43
227.3 µg/ml, genetic background: Δrob
  promoter activity interaction Z-score: -0.0974 ± 0.043
227.3 µg/ml, genetic background: ΔsoxS
  promoter activity interaction Z-score: -0.0308 ± 0.28
